From PubChem BioAssay
KB-V1 MDR tox – kills drug-selected multidrug resistant KB-V1 cells. actives 3.4% (n = 400,000). KB-V1 MDR cells viability, CellTiter-Glo, 72 h. Potency, µM (titrated, usually from 46.1 µM), actives largely listed as cytotoxic. AID 1347076; further: nearly all actives have a fitted effect of over 60% in size
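Potencies derive from concentration-effect curves fitted to normalized luminescence (CellTiter-Glo) of KB-V1 cells treated for 72 h at 37 degrees C in phenol-red-free DMEM containing 10% FBS.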
HT1080-NT tox – kills 2HG-producing HT-1080-NT fibrosarcoma cells. HT-1080-NT fibrosarcoma viability, CellTiter-Glo ATP luminescence, 48 h. AID 686970. actives 1.6% (n = 360,000). Potency, µM (titrated, usually from 46.1 µM), actives largely listed as cytotoxic;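 further: NT is the 2HG producing partner of a matched IDH1 knockdown line; nearly all actives have a fitted effect of over 55% in size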
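Toxicity toward the 2HG-producing NT line was scored as %Activity, normalised to DMSO and no-cell wells, from CellTiter-Glo luminescence after 48 hours' treatment.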
KB-3-1 cytotox – KB-3-1 parental cell cytotoxicity | actives 1.4% (n = 400,000) | KB-3-1 viability, CellTiter-Glo ATP luminescence, 72 h | Potency, µM (doses to about 46.1 µM), hits mostly cytotoxic | AID 1347075; further: nearly all actives have a fitted effect of over 60% in size
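Cells are dispensed, compounds pinned in, plates held at 37 °C for 72 h, then CellTiter-Glo is added and luminescence read after 10 minutes. Cell line: parental KB-3-1 in phenol-red-free DMEM, 10% FBS.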
HT1080 IDH1KD tx – HT-1080 IDH1 knockdown cell toxicity (counter line). actives 2% (n = 360,000). HT-1080 IDH1 knockdown viability, ATP luminescence, 48 h. AID 686971. Potency, µM (series often up to 46.1 µM), most hits filed as cytotoxic
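CellTiter-Glo luminescence after 48 h compound exposure at 37 degrees C of IDH1-knockdown HT-1080 cells in 5% FBS RPMI. %Activity scaled between DMSO wells and cell-free media wells, with curves fitted and assigned curve classes.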
DT40 TDP1 no CPT – qHTS for Inhibitors of human tyrosyl-DNA phosphodiesterase 1 (TDP1): qHTS in cells in absence of CPT. DT40 Tdp1-/- hTDP1 cells, no CPT, ATP luminescence, 48 h. Potency, µM (doses to about 46.2 µM), actives largely listed as inhibitors. actives 15% (n = 420,000); further: nearly all actives have a fitted effect of over 55% in size
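Growth kinetics read by CellTiter-Glo luminescence after ≥48 hr at 37 °C. Cells: DT40 Tdp1-/- stably carrying human TDP1, 400 per well, compound exposure in the absence of CPT (DMSO vehicle).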
DT40 TDP1 CPT – growth inhibition of DT40 Tdp1-/-;hTDP1 cells with camptothecin (screen for TDP1 inhibitors) | chicken DT40 Tdp1-/-;hTDP1 cells + 20 nM CPT, ATP luminescence, 48 h | Potency, µM (top dose mostly 46.2 µM), actives largely listed as inhibitors | actives 12% (n = 420,000); further: nearly all actives have a fitted effect of over 55% in size
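Chicken DT40 Tdp1-/- cells stably complemented with human TDP1 were seeded at 400 cells/well in medium containing 20 nM camptothecin, exposed to pin-transferred compounds, and grown at 37 °C for at least 48 hr. Viability was read as ATP luminescence.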
Large screens that a line does not name were inactive. Sampled rows, rich in hits. Any-hit rate of the full collection: about 19%. The call rests on the fitted dose curve; in most records, active means well fitted curve in the direction sought with a large enough effect; inconclusive means small, poorly fitted or top-dose-only effect, or another doubt; inactive means no such curve, though single readings can be large; an effect the other way counts as inactive or inconclusive.

C=CCC[C@@H](Cc1ccc(F)cc1)C(=O)OC[C@@H](NC(=O)[C@@H](CC=C)CC(=O)N[C@@H](CO)Cc1ccccc1)C(C)(C)C	KB-V1 MDR tox inconclusive, HT1080-NT tox inconclusive, KB-3-1 cytotox inconclusive, HT1080 IDH1KD tx inconclusive, DT40 TDP1 no CPT inconclusive, DT40 TDP1 CPT 23µM
Cn1c(=O)c2c(nc(CN3CCN(C(=O)c4ccco4)CC3)n2Cc2ccc(Cl)cc2)n(C)c1=O	none
Cc1cccc(NC(=O)Nc2cccc3ccccc23)c1	none
CC1(C)CC(=O)C(C(=O)c2ccccc2)C(=O)C1Cl (configuration not stated)	KB-V1 MDR tox inconclusive
CSc1ccccc1NC(=O)CN(C)Cc1ccc(Br)cc1	DT40 TDP1 no CPT inconclusive
CC(C)CCn1c(/C=C/c2ccccc2)nc2ccccc21	DT40 TDP1 no CPT 11.6µM, DT40 TDP1 CPT 16.4µM (no result: HT1080-NT tox, HT1080 IDH1KD tx)
O=C(NCCCO)c1cc2c(cn1)[nH]c1ccccc12	none
Cc1ccc(CCNC(=O)CC(C)CC2=NS(=O)(=O)c3ccccc3N2)cc1 (configuration not stated)	none
O=C1CC(c2ccc3ccccc3c2)NN1 (configuration not stated)	KB-V1 MDR tox inconclusive, DT40 TDP1 no CPT inconclusive, DT40 TDP1 CPT 25.9µM
COc1cc(/C=C/c2ccc3cccc(O)c3n2)cc(Br)c1OC	KB-V1 MDR tox inconclusive, HT1080-NT tox inconclusive, KB-3-1 cytotox 15µM, HT1080 IDH1KD tx inconclusive, DT40 TDP1 no CPT 18µM, DT40 TDP1 CPT 12µM
Cc1nn(-c2ccccc2)c(C)c1NC(=O)COc1ccc([N+](=O)[O-])cc1	DT40 TDP1 no CPT 15µM, DT40 TDP1 CPT inconclusive
NC(=O)c1oc2ccccc2c1NC(=O)c1ccc(F)cc1	none
Cc1ccc(C)c(NC(=O)C2CCN(c3nn4c(=O)cc(C)nc4s3)CC2)c1	none (no result: HT1080-NT tox, HT1080 IDH1KD tx)
Cc1nn(-c2ccccc2)c(C)c1NC(=O)COc1ccc(F)cc1Cl	KB-V1 MDR tox inconclusive, DT40 TDP1 no CPT 21µM, DT40 TDP1 CPT 23µM
CC1=NN(Cc2ccccc2)C(=O)/C1=C\c1ccc(N(C)C)cc1	DT40 TDP1 no CPT inconclusive, DT40 TDP1 CPT 13µM
CC1CCc2nc(-c3cc4c(ccc5ccccc54)oc3=O)sc2C1 (configuration not stated)	none (no result: HT1080-NT tox, HT1080 IDH1KD tx)
O=C(Cc1ccccc1)Nc1ccc(NC(=O)c2cccs2)cc1Cl	DT40 TDP1 CPT inconclusive
COc1ccccc1CNC(=O)COC(=O)/C=C/c1ccc2c(c1)OCO2	none
C/C(N)=C(/C#N)C(=O)CSc1cc(Cl)ccc1Cl	KB-V1 MDR tox inconclusive, DT40 TDP1 no CPT inconclusive
C=CCNC(=O)/C(C#N)=C/c1c(N(Cc2ccccc2)Cc2ccccc2)nc2ccccn2c1=O	KB-V1 MDR tox 18.4µM, DT40 TDP1 no CPT inconclusive, DT40 TDP1 CPT inconclusive
O=C1CCC2(CC1)NC(=O)N(c1ccccc1)N2	HT1080-NT tox inconclusive, HT1080 IDH1KD tx 8.2µM
O=C(CNC(=O)C1COc2ccccc2O1)N/N=C/c1ccc([N+](=O)[O-])cc1 (configuration not stated)	DT40 TDP1 no CPT inconclusive
O=C1OC(c2ccccc2)Cc2cc(C(=O)N3CCN(c4ccc(F)cc4)CC3)ccc21 (configuration not stated)	KB-V1 MDR tox inconclusive, DT40 TDP1 no CPT inconclusive, DT40 TDP1 CPT 18.4µM
